Results from PMC11006913.

Experiments:
Experiment in all cases: PBM; 200 nM protein, PBS
Conditions in all cases: dsDNA, one strand shown
HESX1 [1] = target: HESX1 (Homo sapiens, UniProt Q9UBX0 95-180, R165K)
SHOX [2] = target: SHOX (Homo sapiens, UniProt O15266 103-189)
ALX4 = ALX4 (Homo sapiens, UniProt Q9H161 200-286, Q225E)
HESX1 [3] = target: HESX1 (Homo sapiens, UniProt Q9UBX0 95-180)
MSX2 = MSX2 (Homo sapiens, UniProt P35548 130-214, R199I)
ALX1 [4] = target: ALX1 (Homo sapiens, UniProt Q15699 118-204, L144V)
ALX3 [5] = target: ALX3 (Homo sapiens, UniProt O95076 139-225, N203Q)
SHOX [6] = target: SHOX (Homo sapiens, UniProt O15266 103-189, R173C)
ALX1 [7] = target: ALX1 (Homo sapiens, UniProt Q15699 118-204, L144R)
ALX3 [8] = target: ALX3 (Homo sapiens, UniProt O95076 139-225)
PROP1 [9] = target: PROP1 (Homo sapiens, UniProt O75360 56-141)
HESX1 [10] = target: HESX1 (Homo sapiens, UniProt Q9UBX0 95-180, R109Q)
PROP1 [11] = target: PROP1 (Homo sapiens, UniProt O75360 56-141, R99H)
ALX3 [12] = target: ALX3 (Homo sapiens, UniProt O95076 139-225, L168Q)
HESX1 [13] = target: HESX1 (Homo sapiens, UniProt Q9UBX0 95-180, P111T)
ALX3 [14] = target: ALX3 (Homo sapiens, UniProt O95076 139-225, L168V)
PROP1 [15] = target: PROP1 (Homo sapiens, UniProt O75360 56-141, F88S)
HESX1 [16] = target: HESX1 (Homo sapiens, UniProt Q9UBX0 95-180, F115L)
ALX1 [17] = target: ALX1 (Homo sapiens, UniProt Q15699 118-204)
ALX3 [18] = target: ALX3 (Homo sapiens, UniProt O95076 139-225, N203S)
Chain of ALX3 (Homo sapiens, UniProt O95076 139-225, N203S) (O95076 139-225 N203S): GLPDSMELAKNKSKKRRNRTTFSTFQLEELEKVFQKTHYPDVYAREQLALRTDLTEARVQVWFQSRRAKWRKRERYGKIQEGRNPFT

Chain of PROP1 (Homo sapiens, UniProt O75360 56-141, F88S) (O75360 56-141 F88S): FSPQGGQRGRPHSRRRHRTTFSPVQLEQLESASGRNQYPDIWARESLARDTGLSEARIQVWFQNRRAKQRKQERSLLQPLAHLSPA
Chain of HESX1 (Homo sapiens, UniProt Q9UBX0 95-180, P111T) (Q9UBX0 95-180 P111T): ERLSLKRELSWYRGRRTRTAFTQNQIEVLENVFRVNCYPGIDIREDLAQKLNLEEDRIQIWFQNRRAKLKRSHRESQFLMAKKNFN
Chain of HESX1 (Homo sapiens, UniProt Q9UBX0 95-180, F115L) (Q9UBX0 95-180 F115L): as the sequence (Q9UBX0 95-180 P111T) above, with T17P, F21L counted along it
Chain of HESX1 (Homo sapiens, UniProt Q9UBX0 95-180, R165K) (Q9UBX0 95-180 R165K): as the sequence (Q9UBX0 95-180 P111T) above, with T17P, R71K counted along it
Chain of HESX1 (Homo sapiens, UniProt Q9UBX0 95-180, R109Q) (Q9UBX0 95-180 R109Q): as the sequence (Q9UBX0 95-180 P111T) above, with R15Q, T17P counted along it
Chain of MSX2 (P35548 130-214 R199I): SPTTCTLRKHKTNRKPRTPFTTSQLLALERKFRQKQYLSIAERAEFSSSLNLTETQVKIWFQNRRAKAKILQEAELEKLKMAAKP
Chain of ALX1 (Homo sapiens, UniProt Q15699 118-204) (Q15699 118-204): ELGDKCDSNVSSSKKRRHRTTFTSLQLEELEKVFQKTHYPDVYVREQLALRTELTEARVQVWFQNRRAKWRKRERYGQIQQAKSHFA
Chain of SHOX (Homo sapiens, UniProt O15266 103-189) (O15266 103-189): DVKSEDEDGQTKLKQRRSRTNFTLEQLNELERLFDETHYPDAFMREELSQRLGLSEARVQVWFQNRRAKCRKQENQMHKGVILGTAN
Chain of PROP1 (Homo sapiens, UniProt O75360 56-141, R99H) (O75360 56-141 R99H): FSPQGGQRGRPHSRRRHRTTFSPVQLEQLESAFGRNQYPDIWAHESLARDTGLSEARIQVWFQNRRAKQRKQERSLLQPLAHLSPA
Chain of PROP1 (Homo sapiens, UniProt O75360 56-141) (O75360 56-141): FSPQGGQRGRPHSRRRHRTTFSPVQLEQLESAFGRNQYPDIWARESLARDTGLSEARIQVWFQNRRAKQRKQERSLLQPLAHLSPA
Chain of HESX1 (Homo sapiens, UniProt Q9UBX0 95-180) (Q9UBX0 95-180): as the sequence (Q9UBX0 95-180 P111T) above, with T17P counted along it
Chain of SHOX (Homo sapiens, UniProt O15266 103-189, R173C) (O15266 103-189 R173C): as the sequence (O15266 103-189) above, with R71C counted along it
Chain of ALX1 (Homo sapiens, UniProt Q15699 118-204, L144R) (Q15699 118-204 L144R): as the sequence (Q15699 118-204) above, with L27R counted along it
Chain of ALX1 (Homo sapiens, UniProt Q15699 118-204, L144V) (Q15699 118-204 L144V): as the sequence (Q15699 118-204) above, with L27V counted along it
Chain of ALX3 (Homo sapiens, UniProt O95076 139-225, N203Q) (O95076 139-225 N203Q): as the sequence (O95076 139-225 N203S) above, with S65Q counted along it
Chain of ALX3 (Homo sapiens, UniProt O95076 139-225, L168Q) (O95076 139-225 L168Q): as the sequence (O95076 139-225 N203S) above, with L30Q, S65N counted along it
Chain of ALX4 (Q9H161 200-286 Q225E): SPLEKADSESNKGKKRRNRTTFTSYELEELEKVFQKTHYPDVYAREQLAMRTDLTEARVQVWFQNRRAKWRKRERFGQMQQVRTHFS
Chain of ALX3 (Homo sapiens, UniProt O95076 139-225, L168V) (O95076 139-225 L168V): as the sequence (O95076 139-225 N203S) above, with L30V, S65N counted along it
Chain of ALX3 (Homo sapiens, UniProt O95076 139-225) (O95076 139-225): as the sequence (O95076 139-225 N203S) above, with S65N counted along it

Sequence | binding signal (HESX1 [1]) | binding signal (SHOX [2]) | binding signal (ALX4) | binding signal (HESX1 [3]) | binding signal (MSX2) | binding signal (ALX1 [4]) | binding signal (ALX3 [5]) | binding signal (SHOX [6]) | binding signal (ALX1 [7]) | binding signal (ALX3 [8]) | binding signal (PROP1 [9]) | binding signal (HESX1 [10]) | binding signal (PROP1 [11]) | binding signal (ALX3 [12]) | binding signal (HESX1 [13]) | binding signal (ALX3 [14]) | binding signal (PROP1 [15]) | binding signal (HESX1 [16]) | binding signal (ALX1 [17]) | binding signal (ALX3 [18])
CCAATTAG | 13.5 upbm affinity estimate (log intensity, higher = more binding, comparable within an allelic series) | 12.8 upbm affinity estimate (log intensity, higher = more binding, comparable within an allelic series) | 13.6 upbm affinity estimate (log intensity, higher = more binding, comparable within an allelic series) | 13.4 upbm affinity estimate (log intensity, higher = more binding, comparable within an allelic series) | 13.1 upbm affinity estimate (log intensity, higher = more binding, comparable within an allelic series) | 12 upbm affinity estimate (log intensity, higher = more binding, comparable within an allelic series) | 8.31 upbm affinity estimate (log intensity, higher = more binding, comparable within an allelic series) | 10.3 upbm affinity estimate (log intensity, higher = more binding, comparable within an allelic series) | 11.7 upbm affinity estimate (log intensity, higher = more binding, comparable within an allelic series) | 12.7 upbm affinity estimate (log intensity, higher = more binding, comparable within an allelic series) | 11.9 upbm affinity estimate (log intensity, higher = more binding, comparable within an allelic series) | 10.5 upbm affinity estimate (log intensity, higher = more binding, comparable within an allelic series) | 12.1 upbm affinity estimate (log intensity, higher = more binding, comparable within an allelic series) | 10.9 upbm affinity estimate (log intensity, higher = more binding, comparable within an allelic series) | 12.2 upbm affinity estimate (log intensity, higher = more binding, comparable within an allelic series) | 10.4 upbm affinity estimate (log intensity, higher = more binding, comparable within an allelic series) | 7.63 upbm affinity estimate (log intensity, higher = more binding, comparable within an allelic series) | 8.12 upbm affinity estimate (log intensity, higher = more binding, comparable within an allelic series) | 12.7 upbm affinity estimate (log intensity, higher = more binding, comparable within an allelic series) | 8.47 upbm affinity estimate (log intensity, higher = more binding, comparable within an allelic series)
AGGGACCG | 6.62 upbm affinity estimate (log intensity, higher = more binding, comparable within an allelic series) | 7.23 upbm affinity estimate (log intensity, higher = more binding, comparable within an allelic series) | – | 6.41 upbm affinity estimate (log intensity, higher = more binding, comparable within an allelic series) | – | – | – | 7.13 upbm affinity estimate (log intensity, higher = more binding, comparable within an allelic series) | – | – | – | 6.42 upbm affinity estimate (log intensity, higher = more binding, comparable within an allelic series) | – | – | 6.58 upbm affinity estimate (log intensity, higher = more binding, comparable within an allelic series) | – | – | 6.26 upbm affinity estimate (log intensity, higher = more binding, comparable within an allelic series) | – | –
TAATTGGA | 13.4 upbm affinity estimate (log intensity, higher = more binding, comparable within an allelic series) | 12.6 upbm affinity estimate (log intensity, higher = more binding, comparable within an allelic series) | 13.7 upbm affinity estimate (log intensity, higher = more binding, comparable within an allelic series) | 13.3 upbm affinity estimate (log intensity, higher = more binding, comparable within an allelic series) | 13 upbm affinity estimate (log intensity, higher = more binding, comparable within an allelic series) | 12 upbm affinity estimate (log intensity, higher = more binding, comparable within an allelic series) | 8.38 upbm affinity estimate (log intensity, higher = more binding, comparable within an allelic series) | 9.96 upbm affinity estimate (log intensity, higher = more binding, comparable within an allelic series) | 11.7 upbm affinity estimate (log intensity, higher = more binding, comparable within an allelic series) | 12.7 upbm affinity estimate (log intensity, higher = more binding, comparable within an allelic series) | 11.8 upbm affinity estimate (log intensity, higher = more binding, comparable within an allelic series) | 9.97 upbm affinity estimate (log intensity, higher = more binding, comparable within an allelic series) | 12 upbm affinity estimate (log intensity, higher = more binding, comparable within an allelic series) | 10.9 upbm affinity estimate (log intensity, higher = more binding, comparable within an allelic series) | 11.9 upbm affinity estimate (log intensity, higher = more binding, comparable within an allelic series) | 10.3 upbm affinity estimate (log intensity, higher = more binding, comparable within an allelic series) | 7.7 upbm affinity estimate (log intensity, higher = more binding, comparable within an allelic series) | 8.04 upbm affinity estimate (log intensity, higher = more binding, comparable within an allelic series) | 12.7 upbm affinity estimate (log intensity, higher = more binding, comparable within an allelic series) | 8.55 upbm affinity estimate (log intensity, higher = more binding, comparable within an allelic series)
ATTAATGC | 8.93 upbm affinity estimate (log intensity, higher = more binding, comparable within an allelic series) | – | – | 9.02 upbm affinity estimate (log intensity, higher = more binding, comparable within an allelic series) | – | – | – | – | – | – | – | – | – | – | – | – | – | – | – | –
GGAAGACC | 6.27 upbm affinity estimate (log intensity, higher = more binding, comparable within an allelic series) | 7.12 upbm affinity estimate (log intensity, higher = more binding, comparable within an allelic series) | – | 6.19 upbm affinity estimate (log intensity, higher = more binding, comparable within an allelic series) | – | – | – | 7.18 upbm affinity estimate (log intensity, higher = more binding, comparable within an allelic series) | – | – | – | 6.45 upbm affinity estimate (log intensity, higher = more binding, comparable within an allelic series) | – | – | 6.41 upbm affinity estimate (log intensity, higher = more binding, comparable within an allelic series) | – | – | 6.45 upbm affinity estimate (log intensity, higher = more binding, comparable within an allelic series) | – | –
ACAATTAG | 11.8 upbm affinity estimate (log intensity, higher = more binding, comparable within an allelic series) | 11.6 upbm affinity estimate (log intensity, higher = more binding, comparable within an allelic series) | – | 12.1 upbm affinity estimate (log intensity, higher = more binding, comparable within an allelic series) | 12.6 upbm affinity estimate (log intensity, higher = more binding, comparable within an allelic series) | 11.2 upbm affinity estimate (log intensity, higher = more binding, comparable within an allelic series) | – | 9.13 upbm affinity estimate (log intensity, higher = more binding, comparable within an allelic series) | 10.8 upbm affinity estimate (log intensity, higher = more binding, comparable within an allelic series) | – | 11.1 upbm affinity estimate (log intensity, higher = more binding, comparable within an allelic series) | 8.66 upbm affinity estimate (log intensity, higher = more binding, comparable within an allelic series) | 11 upbm affinity estimate (log intensity, higher = more binding, comparable within an allelic series) | – | 10.4 upbm affinity estimate (log intensity, higher = more binding, comparable within an allelic series) | – | 7.51 upbm affinity estimate (log intensity, higher = more binding, comparable within an allelic series) | 7.42 upbm affinity estimate (log intensity, higher = more binding, comparable within an allelic series) | 12 upbm affinity estimate (log intensity, higher = more binding, comparable within an allelic series) | –
